Compound activity as filed in PubChem.
This is a sample that favours compounds with a hit; in the whole collection about 7.5% have one here.
FLuc counter = inhibits or activates purified firefly luciferase, miR-21 counter-screen. P08659. purified FLuc, Km substrates, luminescence inhibition. Potency, µM (top dose mostly 57.5 µM), actives largely listed as inhibitors. 360,000 tested, 6.9% active. AID 588342; further: nearly all actives have a fitted effect of over 55% in size
Target sequence (P08659 whole entry, looked up): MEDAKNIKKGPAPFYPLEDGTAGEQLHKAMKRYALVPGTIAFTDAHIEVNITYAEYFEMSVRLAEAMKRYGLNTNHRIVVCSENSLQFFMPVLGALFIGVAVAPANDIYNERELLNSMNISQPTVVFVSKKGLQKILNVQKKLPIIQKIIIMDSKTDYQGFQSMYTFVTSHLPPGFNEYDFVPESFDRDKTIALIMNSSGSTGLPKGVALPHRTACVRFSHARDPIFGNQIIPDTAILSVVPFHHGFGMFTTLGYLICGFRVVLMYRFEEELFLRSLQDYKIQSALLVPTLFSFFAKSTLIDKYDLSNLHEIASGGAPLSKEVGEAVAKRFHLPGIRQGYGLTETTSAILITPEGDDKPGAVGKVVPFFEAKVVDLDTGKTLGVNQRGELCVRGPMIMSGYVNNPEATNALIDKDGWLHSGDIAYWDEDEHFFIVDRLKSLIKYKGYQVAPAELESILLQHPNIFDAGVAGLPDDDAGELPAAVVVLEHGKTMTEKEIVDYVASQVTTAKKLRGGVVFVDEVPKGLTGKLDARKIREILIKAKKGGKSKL
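Purified P. pyralis luciferase, 10 nM final, with Km-level 10 uM D-luciferin and 10 uM ATP in 50 mM Tris acetate pH 7.5, 10 mM Mg acetate, 0.01% Tween-20, 0.05% BSA; 6-point qHTS titration about 60 µM downward; luminescence read.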
SMN2 splice up = increases expression of the SMN2 splice variant | HEK293 SMN2-luciferase splicing reporter, luminescence, 30-36 h | Potency, µM (series often up to 46.1 µM), usual class: activators | 210,000 tested, 2.8% active; further: nearly all actives have a fitted effect of over 55% in size
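HEK293 cells carry an SMN2 minigene-luciferase reporter in which exon 7 inclusion puts luciferase in frame. Cells were seeded at 2000 cells/well, attached for 10-12 hours, then exposed to compounds for 30-36 hours at 37C before ONE-Glo luminescence.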
Rab9 prom act = Rab9 promoter activation; Potency, µM (series often up to 9.22 µM), most hits filed as activators; 320,000 tested, 2.8% active; AID 485297; Huh7 Rab9 promoter-luciferase reporter, luminescence, 24 h; further: nearly all actives have a fitted effect of over 60% in size
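Cells were plated at 1500 per well in reduced-serum medium with 10% FBS and left 2 h. Compound in DMSO was then added for 24 h at 37 °C. Reporter signal was read by luminescence after 10 min with luciferase detection reagent.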
NPC1 prom act = activators of NPC1 promoter. Huh7 NPC1 promoter luciferase reporter, 24 h. Potency, µM (titrated, usually from 9.22 µM), usual class: activators. 320,000 tested, 2.4% active; further: nearly all actives have a fitted effect of over 60% in size
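Luminescence read-out of NPC1 promoter-driven luciferase in stably transfected Huh7 cells; compounds delivered in DMSO and left 24 h at 37C, 5% CO2, qHTS titration format.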
ELG1 genotox = inducers of genotoxicity in HEK293T ELG1-luciferase cells | HEK293T ELG1-luciferase reporter, luminescence, 16 h | Potency, µM (titrated, usually from 46 µM), most hits filed as activators | 330,000 tested, 1.3% active; further: nearly all actives have a fitted effect of over 60% in size
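Cells (2,000/well) expressing the ELG1-luciferase fusion are dosed by pin tool and kept 16 hr at 37 °C, 5% CO2. Signal comes from ONE-Glo luciferase reagent after 30 min at room temperature.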
Luc counter = Kinase-Glo luciferase inhibition (counter-screen). Q27757. Kinase-Glo luciferase, ATP luminescence, 8 min. Potency, µM (top dose mostly 38.3 µM), most hits filed as inhibitors. 200,000 tested, 0.28% active. AID 1379; further: nearly all actives have a fitted effect of over 60% in size
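Substrate mix (final 50 mM imidazole pH 7.2, 50 mM KCl, 7 mM MgCl2, 10 uM ATP, 0.01% Tween 20, 0.05% BSA) plus pin-tool compound, then Kinase-Glo detection mix; 8 min ambient, luminescence read.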
Numbers stand for hits; i = inactive; ? = inconclusive; nt = no result given; [ ] = another dose, or the depositor's remark. The call rests on the fitted dose curve; in most records, active means well fitted curve in the direction sought with a large enough effect; inconclusive means small, poorly fitted or top-dose-only effect, or another doubt; inactive means no such curve, though single readings can be large; an effect the other way counts as inactive or inconclusive.

SMILES	FLuc counter	SMN2 splice up	Rab9 prom act	NPC1 prom act	ELG1 genotox	Luc counter
Cc1nc2ccccc2c(=O)n1/N=C/c1c(O)ccc2ccccc12	i	nt	i	i	i	i
Cc1cccc(OCCCC(=O)N2CCCCCC2)c1C	i	nt	i	i	i	nt
O=C(Nc1cccc(Cl)c1)Nc1csc([N+](=O)[O-])c1	19µM	nt	i	i	i	nt
COCCNC(=O)c1ccc(Cl)c(Cl)c1	i	i	i	i	i	i
CCC(C)c1ccc(NC(=O)Nc2cnccn2)cc1 (stereo not given)	6.7µM	nt	?	i	?	nt
CC(C)(C)C1CCC(OC(=O)CN2CCCCC2)CC1 (stereo not given)	19µM	nt	i	i	i	nt
O=C(Nc1ccccc1F)c1ccc(Cn2nc(N3CCN(c4ccccc4)CC3)ccc2=O)o1	i	nt	nt	nt	nt	nt
Cc1cccc(N2CCN(CCCNC(=O)Cn3ncc4c([nH]c5ccccc54)c3=O)CC2C)c1 (stereo not given)	i	nt	nt	nt	nt	nt
N#Cc1ccsc1NC(=O)COC(=O)c1ccc(Br)o1	nt	nt	nt	nt	i	nt
Cc1nc(SCC(=O)N2CCCCCC2)[nH]c(=O)c1C	i	nt	i	i	i	nt
CCOC(=O)c1cnc2nc(NCc3ccc(OCc4ccccc4)cc3)[nH]n2c1=O	11µM	i	i	i	i	i
COc1ccc(-c2coc3c2c(C)cc2oc(=O)c(CC(=O)O)c(C)c23)cc1	7.6µM	i	nt	nt	nt	nt
O=C(NCc1ccc(Cl)cc1)c1cccc(NC(=O)c2ccccc2)c1	i	i	i	i	i	i
COC(=O)c1ccccc1NC(=O)CN(c1ccc(OC)cc1)S(C)(=O)=O	i	i	i	i	i	i
CN(C(=O)c1ccccc1C(=O)OCC(=O)c1ccc(F)cc1)c1ccccc1	?	nt	i	i	i	nt
Cn1c(=O)n(-c2ccc(Br)cc2F)c(=O)c2sc3ccccc3c21	i	i	nt	nt	nt	nt
Cc1ccnc(NC(=O)/C=C/c2ccccc2Cl)c1	0.6µM	1.3µM	1.1µM	0.71µM	?	i
O=C(NCc1ccco1)c1ccc(Cn2c(SCc3ccc(F)cc3)nc3cccnc32)cc1	6.01µM	nt	nt	nt	nt	nt
O=C(/C=C/c1ccccc1Cl)Nc1ccccc1	0.76µM	nt	0.45µM	?	?	nt
Oc1ccc(N=Nc2ccccc2)cc1	9.53µM	nt	i	?	?	nt
CN(C)c1ccc(/C=C/c2nc(-c3ccccc3O)n(-c3ccccc3)n2)cc1	i	i	nt	nt	nt	nt
Nc1c(C(=O)Nc2ccccc2Br)sc2nc(-c3cccs3)ccc12	nt	i	nt	nt	nt	nt
Cc1cc(C(=O)OC2CCOC2=O)c2ccccc2n1 (stereo not given)	i	i	i	i	i	i
CCOc1ncccc1C(=O)Nc1ccc(-c2cn3ccsc3n2)cc1	i	i	i	i	i	i
CCCOc1ccccc1Cn1c(=O)sc2ccccc21	i	i	nt	nt	nt	nt
SMILES	FLuc counter	SMN2 splice up	Rab9 prom act	NPC1 prom act	ELG1 genotox	Luc counter
CCC(=O)Nc1cccc(-c2cn3ccsc3n2)c1	16.9µM	i	i	i	i	i
Cc1cc(C)cc(NC(=O)CSc2oc(-c3cccs3)nc2S(=O)(=O)c2ccccc2)c1	i	i	nt	nt	nt	nt
COCCn1c(C)cc(/C=N/NC(=O)c2cc3ccccc3cc2O)c1C	15µM	nt	i	i	i	nt
CC(=O)c1cccc(NC(=O)c2ccc(-c3ccccc3[N+](=O)[O-])o2)c1	3.4µM	10µM	3.2µM	?	?	i
O=C(NCCCN1CCN(c2ccccc2)CC1)c1nnc(Cc2c(F)cccc2Cl)o1	i	i	nt	nt	nt	nt
COc1cccc(NC(=O)c2ccc(NC(=O)C(C)C)cc2)c1	10.7µM	nt	?	?	?	nt
COc1cccc(CNC(=O)CCNS(=O)(=O)c2ccc3c(c2)CCCC(=O)N3)c1	i	nt	nt	nt	nt	nt
CC(C)=N/N=c1\scc(C)n1Cc1ccco1	i	i	i	i	i	i
Cc1cccc(/C=N\N=C\c2cccc(C)c2)c1	8.5µM	nt	i	?	i	nt
COc1cccc(-c2nc3ccc(C(=O)N4CCCC(O)C4)cc3o2)c1 (stereo not given)	15µM	nt	3.5µM	4µM	?	nt
Cc1ccccc1C(=O)Nc1ccc(Cl)cn1	16.9µM	i	3.55µM	2.51µM	10.3µM	i
COc1ccc(Nc2ncnc3sc(-c4ccccc4)cc23)cc1OC	12µM	i	i	i	i	i
Cc1cccc(OCCCn2c(=O)sc3ccccc32)c1	21.3µM	i	3.16µM	i	?	i
N#Cc1c(-n2ncnc2-c2ccccc2Cl)sc2c1CCCCC2	1.9µM	i	nt	nt	nt	nt
N/C(=N\OC(=O)c1ccccc1Cl)c1cccc([N+](=O)[O-])c1	1.2µM	nt	0.89µM	1.4µM	2.6µM	nt
Nc1cc(=O)[nH]c(SCC(=O)Nc2nnc(-c3ccccc3)s2)n1	24µM	i	i	i	i	i
O=C(CCc1nc(-c2cccs2)no1)Nc1cccc([N+](=O)[O-])c1	i	nt	nt	nt	nt	nt
O=C(N/N=C/c1ccc(-c2ccccc2)o1)c1ccccc1O	5.4µM	nt	i	i	i	nt
CCc1ccc(NC(=O)Nc2cccc(OC)c2)cc1	2.7µM	14µM	3.2µM	2.8µM	?	i
COc1ccc(/C=N/Nc2ccccn2)c(OC)c1OC	17µM	?	?	?	?	i
Cc1ccc(C(=O)NCCOc2ccc(Cl)cc2)cc1	23.9µM	nt	i	?	?	nt
COCc1cc(=O)n2[nH]c(-c3cccc(Br)c3)cc2n1	?	?	i	i	11µM	i
Cc1cc(NC(=O)COC(=O)c2ccccc2S(=O)(=O)N(C)c2ccccc2)no1	i	6.3µM	i	i	i	i
O=C(N/N=C/c1cccnc1)c1cc(-c2ccc(Br)cc2)nc2ccccc12	6.7µM	nt	i	i	i	nt
NC(=O)CN(N=Nc1cccc([N+](=O)[O-])c1)c1cccc([N+](=O)[O-])c1	i	i	i	i	i	i
SMILES	FLuc counter	SMN2 splice up	Rab9 prom act	NPC1 prom act	ELG1 genotox	Luc counter
CCOc1cc(-c2cc(C(=O)O)c3c(-c4ccccc4)[nH]nc3n2)ccc1O	?	i	nt	nt	nt	nt
Cc1cccc(NC(=O)Nc2ccc(C)c(C)c2)n1	2.1µM	?	?	?	?	i
CC(C)(C)c1ccc(-c2nc(NCc3cccnc3)c3ccccc3n2)cc1	3.4µM	25µM	i	?	?	i
Cc1[nH]n(-c2ccccc2)c(=O)c1N=Nc1ccc(F)cc1	2.69µM	nt	?	i	?	nt
Cn1c(CNC(=O)c2ccco2)nnc1SCC(=O)c1ccc(Br)cc1	i	nt	i	i	i	nt
CCc1c(C)sc(NC(=O)c2cc(C)no2)c1C#N	13µM	i	i	i	i	i
